# Screens as filed in PubChem.
# This is a sample that favours compounds with a hit; in the whole collection about 6.8% have one here.
# KB-3-1 tox = kills parental KB-3-1 adenocarcinoma cells | KB-3-1 viability, CellTiter-Glo ATP luminescence, 72 h | Potency, µM (titrated, usually from 46.1 µM), hits mostly cytotoxic | 400,000 tested, 1.4% active | AID 1347075; note: nearly all actives have a fitted effect of over 60% in size
#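 Using CellTiter-Glo luminescence, growth of non-resistant KB-3-1 adenocarcinoma cells is assessed 72 h after pin-tool compound addition at 37 °C. Normalized responses across the concentration series yield fitted curves.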
# SW480 rerep = DNA re-replication induction in SW480 cells; SW480 DNA re-replication, Hoechst DNA content imaging, 48 h; Potency, µM (series often up to 46.1 µM), actives largely listed as activators; 340,000 tested, 1.8% active; AID 624297; note: nearly all actives have a fitted effect of over 55% in size
#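 Compounds, transferred as 23 nL by pin tool, were incubated with cells for 48 hr; DNA content per nucleus was then quantified by Hoechst staining and fluorescence plate imaging.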
# MCF10A rerep = inducers of DNA re-replication in MCF 10A breast cells; MCF 10A DNA re-replication, Hoechst nuclear intensity, 48 h; 350,000 tested, 2.9% active; Potency, µM (titrated, usually from 46.1 µM), hits mostly activators; note: nearly all actives have a fitted effect of over 50% in size
# KB-V1 MDR tox = kills drug-selected multidrug resistant KB-V1 cells. KB-V1 MDR cells viability, CellTiter-Glo, 72 h. Potency, µM (top dose mostly 46.1 µM), actives largely listed as cytotoxic. 400,000 tested, 3.4% active. AID 1347076; note: nearly all actives have a fitted effect of over 60% in size
#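 Cytotoxicity toward P-gp-expressing KB-V1 cells was determined as loss of CellTiter-Glo luminescence after 72 h at 37 degrees C. Compounds were tested in quantitative HTS format across a concentration range, with curves fitted to normalized data.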
# PINK1 modulator = changes PINK1 expression. PINK1 immunofluorescence, high-content cytometry, 24 h. Potency, µM (top dose mostly 76.6 µM), hits mostly activators. 410,000 tested, 0.2% active; active = well fitted activation curve with a large enough effect; inconclusive = small, poorly fitted or top-dose-only effect; cell line not stated here; note: nearly all actives have a fitted effect of over 65% in size
#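 Compound titrations (5 concentrations, 24 h) on a stable cell line; DMSO and CCCP controls. Endpoint: fixed-cell PINK1 immunofluorescence with mitochondrial, cell and nuclear markers, scanned by microplate cytometer.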
# TSG101-PTAP inh = blocks PTAP/TSG101 interaction to inhibit HIV-1 budding | Q99816 | Fluorescence polarization, FITC-PTAP peptide / Tsg101 binding | Potency, µM (top dose mostly 115 µM), most hits filed as inhibitors | 340,000 tested, under 10 active | AID 493005; active = well fitted inhibition curve with a large enough effect in the main read-out, with a control signal flat, not every such curve was filed as active; inconclusive = small, poorly fitted or top-dose-only effect, or effect the other way, or a change in a side signal; inactive = no such curve, though single readings can be large or run the other way
# Target sequence (Q99816 whole entry, looked up): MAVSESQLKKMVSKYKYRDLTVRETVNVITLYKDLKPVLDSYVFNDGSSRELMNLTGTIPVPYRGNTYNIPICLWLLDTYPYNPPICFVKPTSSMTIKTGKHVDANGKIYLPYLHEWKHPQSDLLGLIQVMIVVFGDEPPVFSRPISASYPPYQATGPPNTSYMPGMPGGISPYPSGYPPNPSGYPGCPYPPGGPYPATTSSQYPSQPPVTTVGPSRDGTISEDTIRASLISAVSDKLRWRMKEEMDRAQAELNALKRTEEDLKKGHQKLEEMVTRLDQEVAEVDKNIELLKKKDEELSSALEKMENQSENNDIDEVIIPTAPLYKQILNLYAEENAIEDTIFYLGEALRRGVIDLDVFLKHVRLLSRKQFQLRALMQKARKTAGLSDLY
#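 Steps: Tsg101 binding domain dispensed (10 uM final), compounds pinned in DMSO, FITC-labeled PTAP-motif peptide added (50 nM final); after 20 min binding at room temperature, polarization measured.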
# Hits are given with their value; i = inactive; ? = inconclusive; nt = no result given. Unless noted, calls come from the whole dose curve; as a rule, active = well fitted curve in the direction sought with a large enough effect; inconclusive = small, poorly fitted or top-dose-only effect, or another doubt; inactive = no such curve, though single readings can be large; an effect the other way counts as inactive or inconclusive.
SMILES,KB-3-1 tox,SW480 rerep,MCF10A rerep,KB-V1 MDR tox,PINK1 modulator,TSG101-PTAP inh
CCc1ccc2nc(Nc3nc(COC)cc(=O)[nH]3)nc(C)c2c1,i,i,i,20.6µM,i,i
CCCCCCSc1cccc(-c2nc3cc(C)ccn3c2NC2CCCCC2)c1,i,?,?,?,?,i
NC(=S)N/N=C/c1c(O)c(Br)cc2oc3c(c12)CCCC3,21µM,18µM,?,?,i,i
Cc1ccc(COc2ccccc2-c2cc(C(=O)N/N=C/c3cccnc3)[nH]n2)cc1,?,i,8.2µM,?,i,i
CSc1nnc(CNS(=O)(=O)c2ccc(F)cc2F)n1-c1ccccc1C,nt,nt,nt,nt,i,nt
O=C(c1ccc([N+](=O)[O-])o1)N1CCN(c2nc3c(Cl)cccc3s2)CC1,?,?,7.3µM,?,i,i
O=C1C2C(C(=O)N1/N=C/c1ccc(N3CCCCC3)o1)C1C=CC2C12CC2 (centres undefined),?,?,18.4µM,?,i,i
O=C(NC(=S)Nc1ccc(S(=O)(=O)N2CCCC2)cc1)c1cccs1,i,i,i,10.3µM,i,i
COc1cc(C)c(NC(C)C(=O)c2c(C)[nH]c3ccccc23)cc1OC (centres undefined),i,nt,nt,i,i,nt
Cc1cc(N2CCCC2)ccc1/C=C1/C(=O)N(C)C(=S)N1C,?,15µM,i,?,i,i
CC(=O)c1ccc(-n2nnnc2SCC(=O)Nc2sc(C)c(C)c2C#N)cc1,i,i,i,i,i,i
Cc1cc(C)cc(OCC(=O)NCC(c2ccc(Cl)cc2)N2CCCCC2)c1 (centres undefined),i,nt,nt,i,i,nt
Cc1ccc2nc(Cl)c3cc(C(=O)N(CCN(C)C)Cc4ccco4)sc3c2c1,?,?,16µM,?,i,i
O=C1CC(c2cccc(Cl)c2Cl)c2cc3c(cc2N1)OCCO3 (centres undefined),?,nt,nt,i,i,nt
Cc1ccc(S(=O)(=O)n2cc(-c3ccccc3)c3ccccc32)cc1,2.31µM,3.66µM,i,1.3µM,i,i
Cc1ccc(N2CC(C(=O)Nc3ccc(Br)cc3)CC2=O)cc1 (centres undefined),i,nt,nt,?,i,nt
CCCN1CNc2c(c(=O)[nH]c(=S)n2CCC(C)(C)C)C1,nt,nt,nt,nt,i,nt
Cc1ccc(-c2nc(-c3cc4c([nH]c3=O)CC(C)(C)CC4=O)sc2C)cc1,i,nt,nt,i,i,nt
CSc1ccc(/C=N/NC(=O)c2ccc(O)cc2)cc1,i,i,i,?,i,i
CCC(C)NCC(=O)Nc1cc(S(=O)(=O)N(CC)c2ccccc2)ccc1Cl (centres undefined),?,i,i,i,i,i
Cc1ccc(NC(=O)c2ccccc2OCC(=O)Nc2ccccc2F)cc1S(=O)(=O)N(C)C,5.2µM,i,i,?,i,i
COc1ccc(O)c(/C=N/Nc2nc(C)cc(-c3ccccc3)n2)c1,i,i,?,?,i,i
CC(NC(=O)c1c(O)c2ccccc2n(C)c1=O)c1ccccc1 (centres undefined),?,23.1µM,i,?,i,i
Cc1ccc(-n2ncc3c(N4CCC(Cc5ccccc5)CC4)ncnc32)cc1,i,nt,nt,i,i,nt
O=C(c1nn(Cc2ccccc2)c(=O)c2ccccc12)N1CCc2ccccc2C1,i,i,i,?,i,i
SMILES,KB-3-1 tox,SW480 rerep,MCF10A rerep,KB-V1 MDR tox,PINK1 modulator,TSG101-PTAP inh
CCSc1nc(N2CCOCC2)c2c(c1C#N)CCCC2,i,i,?,i,i,i
N#CC1CN(Cc2ccccc2)CN(Cc2ccccc2)C1,i,?,14.6µM,i,i,i
COc1ccc(OC)c(CNc2nc3ccccc3n2CCN2CCCCC2)c1,?,i,i,4.1µM,i,i
COc1ccc(Nc2ccc3c(c2)=NC2(CCCCC2)[N+]=3[O-])cc1,14.6µM,3.98µM,13µM,?,i,i
Cc1ccc(NS(=O)(=O)c2cc3c4c(cccc4c2)C(=O)NC3=O)cc1C,15µM,i,15µM,?,i,i
CCN(c1ccccc1)c1nnc(NC(=O)Nc2cccc(Br)c2)s1,i,nt,nt,i,i,nt
CCc1cc(C(=O)Nc2cc(S(=O)(=O)N(C)C)ccc2C)sc1C,i,i,i,9.2µM,i,i
CN(C)S(=O)(=O)c1ccc2c(c1)/C(=C/c1cc3c([nH]1)CCCC3)C(=O)N2,i,10.3µM,?,?,?,?
Cc1ccc2c(CNCc3ccccc3)cc(=O)oc2c1,5.17µM,8.2µM,11.6µM,3.66µM,i,i
CC(NC(=O)CN(c1cccc(C(F)(F)F)c1)S(=O)(=O)c1ccc(Cl)c([N+](=O)[O-])c1)c1ccccc1 (centres undefined),?,?,?,?,i,i
Cc1cccc(NS(=O)(=O)c2ccc3c(c2)CCN3C(=O)C2CCC2)c1,?,nt,nt,?,i,nt
CC1CCN(C(=O)CN2CCSc3ccc(S(=O)(=O)N(C)C)cc32)CC1,i,nt,nt,?,i,nt
Oc1cccc(Nc2nc(NCC3CCCO3)c3ccccc3n2)c1 (centres undefined),?,i,15µM,18µM,i,i
O=C(CN1CCCCC1)Nc1ccc(NC(=O)c2ccccc2Cl)cc1Cl,23.1µM,i,?,4.61µM,?,i
C=CCN(c1ccc(C(=O)Nc2ccc(C)cc2)cc1)S(C)(=O)=O,i,i,i,i,i,i
FC(F)Oc1ccc(-c2c[n+]3c(n2-c2ccccc2)CCCCC3)cc1,?,i,i,i,i,i
Cc1cccc(N2CCN(C(=O)c3ccc(Cl)c(S(=O)(=O)NCc4ccco4)c3)CC2)c1C,13µM,?,16.4µM,13µM,i,i
Cc1oc(=O)c(NC(=O)c2ccccc2)cc1C(=O)c1ccccc1,i,21µM,23µM,i,i,i
CCOC(=O)c1ccc(NC(=O)c2c(NCc3sccc3C)sc3c2CCC(C)C3)cc1 (centres undefined),i,nt,nt,i,i,nt
C=Cc1ccc(Cn2c(SCC(=O)N3CCN(c4ccc(F)cc4)CC3)nc3ccccc32)cc1,i,nt,nt,i,i,nt
CCc1ccc(N(CC)C(=O)c2ccc3c(=O)n4c(nc3c2)CCCCC4)cc1,nt,nt,nt,nt,i,nt
COc1ccc(/C=C2/SC(=O)N(CCNC(=O)C3COc4ccccc4O3)C2=O)cc1 (centres undefined),i,i,i,?,i,i
